A short description of assay [1]: Cell Viability - LYMP2-025 (AID 976). The settings on record: LYMP2-025 lymphoblastoid cell viability; series mostly up to 92.2 µM. The method, boiled down:
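Acute cytotoxicity is scored as a concentration-dependent fall in intracellular ATP, measured by luciferase luminescence, in human lymphoblastoid LYMP2-025 cells exposed to compound for 24 hours at 37 C. AC50 values come from standard Hill fits.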

A short description of assay [2]: Cell Viability - LYMP2-009 (AID 968). Note: nearly all actives have a fitted effect of over 55% in size. Conditions: LYMP2-009 lymphoblastoid cell viability; series mostly up to 92.2 µM.
Assay [3] is described as follows: Cell Viability - LYMP2-011 (AID 969). Note: nearly all actives have a fitted effect of over 60% in size. The settings on record: LYMP2-011 lymphoblastoid cells viability; series mostly up to 92.2 µM. An outline of the steps:
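In this qHTS cytotoxicity format, compounds are tested across concentrations on human lymphoblastoid cells in complete medium for 24 hours at 37 C. Viability is taken as cellular ATP measured by luciferase luminescence.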

The nature of assay [4]: Cell Viability - LYMP2-013 (AID 970). Note: nearly all actives have a fitted effect of over 55% in size. Conditions: LYMP2-013 lymphoblastoid cells viability; series mostly up to 92.2 µM. The method, boiled down: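 Cytotoxicity is scored as a concentration-dependent drop in intracellular ATP in human lymphoblastoid cells after 24 hr compound exposure at 37 C. ATP is quantified by luciferase luminescence, and AC50 values come from Hill-equation modeling.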

Assay [5] in a line: Cell Viability - LYMP2-015 (AID 971). Note: nearly all actives have a fitted effect of over 55% in size. Conditions: LYMP2-015 lymphoblastoid cell viability; series mostly up to 92.2 µM. The method, boiled down:
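Cells are seeded at 2500 per well and incubated 5 hr at 37 C. Compounds are added across a concentration series for 24 hr at 37 C. CellTiter-Glo is added, and luminescence is read after 30 min at room temperature.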

Assay [6] can be described thus: Cell Viability - LYMP2-017 (AID 972). Note: nearly all actives have a fitted effect of over 55% in size. Conditions: LYMP2-017 lymphoblastoid cell viability; series mostly up to 92.2 µM. An outline of the steps: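 Cytotoxicity is scored as a concentration-dependent drop in cellular ATP in a human lymphoblastoid line after 24 hr treatment at 37 C. Values are AC50s from Hill-equation modelling.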
Assay [7] can be described thus: Cell Viability - LYMP2-019 (AID 973). Note: nearly all actives have a fitted effect of over 55% in size. Conditions: LYMP2-019 lymphoblastoid cell line viability; series mostly up to 92.2 µM. The method, boiled down: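 Cytotoxicity is scored as a concentration-dependent drop in cellular ATP after cells (2500/well) receive compound for 24 hr at 37 C. Tetraoctylammonium bromide serves as positive control.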
The nature of assay [8]: Cell Viability - LYMP2-021 (AID 974). The settings on record: LYMP2-021 lymphoblastoid cells viability; series mostly up to 92.2 µM. An outline of the steps: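 Loss of cellular ATP, measured with a luciferase-based CellTiter-Glo readout, serves as the toxicity signal in human lymphoblastoid cells treated for 24 hours at 37 C. Potency is reported as AC50 from a standard Hill model.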

A short description of assay [9]: Cell Viability - LYMP2-023 (AID 975). Note: nearly all actives have a fitted effect of over 55% in size. The settings on record: LYMP2-023 lymphoblastoid cell viability; series mostly up to 92.2 µM. The method, boiled down:
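Steps: seed 2500 human lymphoblastoid cells per well, incubate 5 hr at 37 C, add compound for 24 hr at 37 C, add CellTiter-Glo, hold 30 min at room temperature, read luminescence. AC50 derived by Hill modelling.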

Assay [10] is described as follows: Cell Viability - LYMP2-005 (AID 967). The settings on record: LYMP2-005 lymphoblastoid cell viability; series mostly up to 92.2 µM. An outline of the steps: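 CellTiter-Glo luminescence (cellular ATP) read-out; LYMP2-005 lymphoblastoid cells, 2500/well, 5 h pre-incubation, then 24 h compound exposure at 37 C in complete medium. Tetraoctylammonium bromide positive control; AC50 by standard Hill fit.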

These results are taken from PubChem BioAssay (NCATS).

Inconclusive results are not listed. Active and inactive are the calls of the source. Calls come from the whole dose curve; as a rule, active = well fitted curve in the direction sought with a large enough effect; inconclusive = small, poorly fitted or top-dose-only effect, or another doubt; inactive = no such curve, though single readings can be large; an effect the other way counts as inactive or inconclusive. Numbered stars: 1 amine (or outer) side, 2 acyl side, 3 side chain; on linkers, the order of the positions; unused ones are H or OH. Bridge positions count the residues as written; N and C are the ends. Square brackets hold non-standard residues; d marks the D form. Peptide text beside a SMILES is read from it. I, II: the chains in the order shown. Actinocin(9to1) = Cc1c2oc3c(C)ccc(C(=O)[*:1])c3nc-2c(C(=O)[*:2])c(N)c1=O; NMeV = CN[C@H](C(=O)O)C(C)C; Sar = CNCC(=O)O
Potency is the fitted concentration of half-maximal effect.

For `Oc1c(I)cc(Cl)c2cccnc12`, in assay [1], the Potency entry was “inactive”.
As for `CC(C)(C)CC(C)(C)c1ccc(OCCOCC[N+](C)(C)Cc2ccccc2)cc1`, the Potency in assay [2] was 31.6 µM (active); in assay [3] it was 31.6 µM (active); in [4], 25.1 µM (active); in assay [5] it was 25.1 µM (active); in assay [6], 31.6 µM (active); in assay [7] it was 39.8 µM (active). Further, the values for the Potency in assay [8], in [9] and in assay [1] were 31.6 µM (active), 39.8 µM (active) and 39.8 µM (active), respectively.
Take `C=C(CC)C(=O)c1ccc(OCC(=O)O)c(Cl)c1Cl`: the Potency is 50.1 µM (active) in assay [2]; 50.1 µM (active) in assay [3]; 50.1 µM (active) in assay [4]; 50.1 µM (active) in [5]; 50.1 µM (active) in assay [6]; 39.8 µM (active) in assay [7]. Moreover, the Potency in [8] is 39.8 µM (active).
For the compound `COC1=CC(=O)C[C@@H](C)[C@]12Oc1c(Cl)c(OC)cc(OC)c1C2=O`, the Potency entry in assay [10], in assay [2], in assay [3], in assay [4], in assay [5] and in [6] was “inactive” each time. Moreover, the Potency entry in assay [7], in assay [8], in assay [9] and in assay [1] was “inactive” each time.
On to `O=C(O)CCCCC(=O)O`, for which the Potency result in [10], in assay [2], in assay [3], in [4], in [5] and in [6] was “inactive” throughout. Also, the Potency entry in assay [7], in assay [8], in assay [9] and in assay [1] was “inactive” each time.
As for `CC(O)C(=O)O` (centres undefined), the Potency entry in assay [10], in [2], in [3], in assay [4], in assay [5] and in assay [6] was “inactive” in each case. For the same compound, the Potency entry in assay [7], in assay [8], in assay [9] and in assay [1] was “inactive” in each case.
Regarding `CC/C(=C(/CC)c1ccc(O)cc1)c1ccc(O)cc1`, the Potency entry in assay [10], in assay [2], in [3], in assay [4], in [5] and in assay [6] was “inactive” throughout. For the same compound, the Potency entry in [7], in assay [8], in [9] and in assay [1] was “inactive” throughout.
For the compound `CC(=O)O[C@]1(C(C)=O)CC[C@H]2[C@@H]3C[C@H](C)C4=CC(=O)CC[C@]4(C)[C@H]3CC[C@@]21C`, the Potency is 39.8 µM (active) in assay [2]; 39.8 µM (active) in [3]; 31.6 µM (active) in assay [4]; 39.8 µM (active) in [5]; 31.6 µM (active) in assay [6]; 39.8 µM (active) in assay [8].
As for `COc1cccc2c1C(=O)c1c(O)c3c(c(O)c1C2=O)C[C@@](O)(C(=O)CO)C[C@@H]3O[C@H]1C[C@H](N)[C@H](O)[C@H](C)O1`, the Potency in assay [10] is 0.398 µM (active); in [2], 0.251 µM (active); in assay [3], 0.251 µM (active); in [4] it was 1 µM (active); in [5] it was 0.158 µM (active); in assay [6] it was 0.631 µM (active). Also, the Potency in assay [7] was 0.631 µM (active); in [8], 0.398 µM (active); in assay [9], 0.398 µM (active); in assay [1] it was 0.501 µM (active).
For `CCCCCCc1ccc(O)cc1O`, the Potency result in [10], in assay [2], in assay [3], in [4], in [5] and in [6] was “inactive” throughout. Besides, the Potency result in [7], in [8], in assay [9] and in assay [1] was “inactive” throughout.
As to `Cc1c2oc3c(C)ccc(C(=O)N[C@@H]4C(=O)N[C@H](C(C)C)C(=O)N5CCC[C@H]5C(=O)N(C)CC(=O)N(C)[C@@H](C(C)C)C(=O)O[C@@H]4C)c3nc-2c(C(=O)N[C@@H]2C(=O)N[C@H](C(C)C)C(=O)N3CCC[C@H]3C(=O)N(C)CC(=O)N(C)[C@@H](C(C)C)C(=O)O[C@@H]2C)c(N)c1=O` (I: T[dV]P[Sar][NMeV] / II: T[dV]P[Sar][NMeV]; ester I:1-I:C, II:1-II:C; linker I:N-II:N via Actinocin(9to1)), the Potency was 0.01 µM (active) in assay [6] and 0.0025 µM (active) in [8].
Regarding `Oc1c(Cl)cc(Cl)cc1Sc1cc(Cl)cc(Cl)c1O`, the Potency entry in assay [10] was “inactive”. Besides, the Potency is 50.1 µM (active) in [2], 50.1 µM (active) in assay [4] and 39.8 µM (active) in assay [8].
As to `O=C1OC(c2ccc(O)cc2)(c2ccc(O)cc2)c2ccccc21`, the Potency result in [10], in assay [2], in [3], in assay [4], in [5] and in assay [6] was “inactive” in each case. For the same compound, the Potency entry in assay [7], in [8], in assay [9] and in [1] was “inactive” each time.
As to `C=CCc1ccc(O)c(OC)c1`, the Potency entry in assay [10], in assay [2], in assay [3], in assay [4], in assay [5] and in assay [6] was “inactive” throughout. Also, the Potency entry in [7], in assay [8], in assay [9] and in assay [1] was “inactive” each time.
On to `COc1cccc2c1C(=O)c1c(O)c3c(c(O)c1C2=O)C[C@@](O)(C(C)=O)C[C@@H]3O[C@H]1C[C@H](N)[C@H](O)[C@H](C)O1`, for which the Potency in assay [10] was 0.158 µM (active); in assay [2] it was 0.251 µM (active); in assay [4] it was 2 µM (active); in assay [6], 0.631 µM (active); in assay [7], 3.98 µM (active).
For `NC(=NCCCCCCN=C(N)/N=C(\N)Nc1ccc(Cl)cc1)/N=C(\N)Nc1ccc(Cl)cc1`, the Potency in assay [2] is 50.1 µM (active); in [3], 39.8 µM (active); in assay [4], 39.8 µM (active); in [5] it was 39.8 µM (active); in [6], 39.8 µM (active); in assay [8], 39.8 µM (active). Further, the Potency in assay [9] is 50.1 µM (active).
As for `C[C@]12CC[C@@H]3c4ccc(O)cc4CC[C@H]3[C@@H]1CC[C@@H]2O`, the Potency result in assay [10], in assay [2], in assay [3], in assay [4], in assay [5] and in [6] was “inactive” in each case. Besides, the Potency result in [7], in assay [8], in [9] and in assay [1] was “inactive” throughout.
In the case of `Oc1ccc(O)cc1`, the Potency in [10] was 39.8 µM (active); in assay [2], 50.1 µM (active); in [3], 39.8 µM (active); in assay [5], 50.1 µM (active); in assay [6] it was 39.8 µM (active); in assay [8], 50.1 µM (active). Further, the Potency result in [9] and in assay [1] was “inactive” each time.
For the compound `Nc1ccc(C(=O)O)cc1`, the Potency entry in assay [10], in [2], in [3], in assay [4], in [5] and in [6] was “inactive” each time. Further, the Potency entry in [7], in [8], in assay [9] and in [1] was “inactive” throughout.
In the case of `CC(=O)Oc1ccc(C(c2ccc(OC(C)=O)cc2)c2ccccn2)cc1`, the Potency entry in assay [10], in assay [2], in assay [3], in [4], in [5] and in [6] was “inactive” in each case. The Potency result in assay [7], in [8], in assay [9] and in [1] was “inactive” each time.
Take `CN(C)/N=N/c1nc[nH]c1C(N)=O`: the Potency result in assay [10], in [2], in assay [3], in assay [4], in assay [5] and in assay [6] was “inactive” in each case. Further, the Potency entry in [7], in assay [8], in assay [9] and in assay [1] was “inactive” throughout.
In the case of `O=c1ccc2ccccc2o1`, the Potency result in [10], in assay [2], in [3], in assay [4], in assay [5] and in [6] was “inactive” in each case. Moreover, the Potency entry in assay [7], in assay [8], in assay [9] and in [1] was “inactive” each time.
